Test in all cases: DAPPL (digital affinity profiling via proximity ligation, sequencing); 10 mM Tris-HCl pH 7.5, 50 mM NaCl, 1 mM DTT, 4% glycerol, room temperature, 30 min; GST-TFs on glutathione beads, 16-mer random dsDNA library, 0.1% formaldehyde crosslink after washing; high values mean tight binding
Common to all, as to settings: protein: recombinant; tags: N-terminal GST; dsDNA, one strand shown

Assay [1] concerns the target T1, ERF (Homo sapiens, UniProt P50548 1-548).
T1 sequence: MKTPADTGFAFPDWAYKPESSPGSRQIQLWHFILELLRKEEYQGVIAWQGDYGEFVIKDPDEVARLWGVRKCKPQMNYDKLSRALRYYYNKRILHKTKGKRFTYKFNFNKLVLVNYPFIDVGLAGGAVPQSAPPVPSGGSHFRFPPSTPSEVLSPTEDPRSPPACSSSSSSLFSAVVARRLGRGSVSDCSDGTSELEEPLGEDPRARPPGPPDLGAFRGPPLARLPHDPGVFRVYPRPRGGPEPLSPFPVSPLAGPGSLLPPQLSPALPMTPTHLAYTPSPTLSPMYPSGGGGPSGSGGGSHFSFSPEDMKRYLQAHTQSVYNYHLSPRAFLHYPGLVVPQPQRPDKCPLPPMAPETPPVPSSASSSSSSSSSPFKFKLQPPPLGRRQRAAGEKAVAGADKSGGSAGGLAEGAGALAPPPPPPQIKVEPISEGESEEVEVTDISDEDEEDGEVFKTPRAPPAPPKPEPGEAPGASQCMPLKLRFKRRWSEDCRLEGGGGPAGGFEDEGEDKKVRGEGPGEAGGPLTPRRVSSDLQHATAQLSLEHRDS
Put shortly: (§1)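 Pools were built from human transcription factors expressed in yeast as GST fusions, captured on glutathione beads and DNA-barcoded, along with a tag-only sample. Incubation with 200 nmole of a 16-mer random double-stranded DNA library lasted 30 min at room temperature in Tris/NaCl/DTT/glycerol buffer, and was followed by washing, 0.1% formaldehyde crosslinking, proximity ligation, PCR amplification and Illumina NextSeq500 sequencing. Binding signal is the quotient of each hexamer's read frequency for a factor and its frequency for the tag-only sample.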

Assay [2] has as its target T2, ETV3L (Homo sapiens, UniProt Q6ZN32 1-361).
T2 sequence: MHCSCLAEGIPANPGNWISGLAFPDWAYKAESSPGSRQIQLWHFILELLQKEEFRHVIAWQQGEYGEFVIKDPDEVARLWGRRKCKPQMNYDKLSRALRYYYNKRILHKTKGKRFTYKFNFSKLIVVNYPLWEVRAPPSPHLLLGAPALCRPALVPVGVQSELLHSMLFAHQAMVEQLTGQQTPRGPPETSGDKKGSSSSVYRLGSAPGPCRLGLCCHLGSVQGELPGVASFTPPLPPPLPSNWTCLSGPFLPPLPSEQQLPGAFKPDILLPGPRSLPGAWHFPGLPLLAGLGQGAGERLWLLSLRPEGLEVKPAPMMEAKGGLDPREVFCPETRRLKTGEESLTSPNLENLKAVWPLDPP
An outline of the steps:
as §1

The target of assay [3] is T3, ETS2 (Homo sapiens, UniProt P15036 1-469).
T3 sequence: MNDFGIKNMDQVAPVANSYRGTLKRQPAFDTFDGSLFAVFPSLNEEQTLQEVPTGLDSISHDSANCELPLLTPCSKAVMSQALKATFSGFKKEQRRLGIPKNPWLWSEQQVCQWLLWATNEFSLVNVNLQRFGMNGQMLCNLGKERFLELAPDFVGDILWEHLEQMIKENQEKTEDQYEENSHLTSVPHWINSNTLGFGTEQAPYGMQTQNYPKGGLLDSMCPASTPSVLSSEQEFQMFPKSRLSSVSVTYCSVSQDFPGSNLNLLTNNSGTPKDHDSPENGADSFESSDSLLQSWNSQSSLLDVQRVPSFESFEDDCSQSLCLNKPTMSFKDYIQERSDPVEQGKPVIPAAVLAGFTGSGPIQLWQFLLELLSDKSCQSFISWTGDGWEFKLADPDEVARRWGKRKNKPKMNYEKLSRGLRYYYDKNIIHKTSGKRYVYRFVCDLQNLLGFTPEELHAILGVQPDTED
Put shortly:
as §1

The target in assay [4] is T4, SPDEF (Homo sapiens, UniProt O95238 1-335).
T4 sequence: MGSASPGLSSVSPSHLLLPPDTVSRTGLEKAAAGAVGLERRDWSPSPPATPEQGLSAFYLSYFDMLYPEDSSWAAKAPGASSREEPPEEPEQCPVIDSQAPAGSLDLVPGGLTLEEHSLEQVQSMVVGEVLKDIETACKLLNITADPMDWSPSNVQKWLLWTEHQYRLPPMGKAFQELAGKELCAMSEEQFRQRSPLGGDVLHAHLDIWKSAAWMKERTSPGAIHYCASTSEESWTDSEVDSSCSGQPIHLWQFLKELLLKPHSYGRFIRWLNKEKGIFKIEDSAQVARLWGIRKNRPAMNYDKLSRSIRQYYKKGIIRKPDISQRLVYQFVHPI
Put shortly:
as §1

In assay [5] the target is T5, ETV7 (Homo sapiens, UniProt Q9Y603 1-341).
T5 sequence: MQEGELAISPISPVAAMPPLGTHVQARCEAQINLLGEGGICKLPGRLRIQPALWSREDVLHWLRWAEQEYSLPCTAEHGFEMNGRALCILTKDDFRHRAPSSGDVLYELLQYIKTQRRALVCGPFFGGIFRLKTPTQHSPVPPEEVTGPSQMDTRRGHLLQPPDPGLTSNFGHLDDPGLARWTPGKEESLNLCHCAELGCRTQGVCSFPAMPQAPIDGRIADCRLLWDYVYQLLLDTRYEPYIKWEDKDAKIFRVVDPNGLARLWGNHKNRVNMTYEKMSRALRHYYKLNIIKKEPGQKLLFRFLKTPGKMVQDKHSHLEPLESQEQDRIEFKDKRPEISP
An outline of the steps:
as §1

Assay [6] deals with T6, ELF5 (Homo sapiens, UniProt Q9UKW6-2 1-255).
T6 sequence: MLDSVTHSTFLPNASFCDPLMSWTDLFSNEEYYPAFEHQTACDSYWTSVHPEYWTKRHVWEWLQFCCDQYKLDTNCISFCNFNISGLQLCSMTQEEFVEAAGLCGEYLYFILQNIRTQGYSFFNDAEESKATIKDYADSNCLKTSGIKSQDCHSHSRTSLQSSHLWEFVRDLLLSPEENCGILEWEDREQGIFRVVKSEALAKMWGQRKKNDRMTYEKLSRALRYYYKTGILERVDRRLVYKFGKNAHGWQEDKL
An outline of the steps: as §1

Assay [7] concerns the target T7, ETV3 (Homo sapiens, UniProt P41162-2 1-143).
T7 sequence: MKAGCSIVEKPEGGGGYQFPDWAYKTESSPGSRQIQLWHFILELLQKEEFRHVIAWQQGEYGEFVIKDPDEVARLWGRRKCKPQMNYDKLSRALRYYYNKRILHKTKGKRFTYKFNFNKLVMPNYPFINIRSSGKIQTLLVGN
An outline of the steps:
as §1

Assay [8] addresses ETV6 (Homo sapiens, UniProt P41212 1-452). An outline of the steps:
as §1

Sequence of ETV6 (P41212 whole entry): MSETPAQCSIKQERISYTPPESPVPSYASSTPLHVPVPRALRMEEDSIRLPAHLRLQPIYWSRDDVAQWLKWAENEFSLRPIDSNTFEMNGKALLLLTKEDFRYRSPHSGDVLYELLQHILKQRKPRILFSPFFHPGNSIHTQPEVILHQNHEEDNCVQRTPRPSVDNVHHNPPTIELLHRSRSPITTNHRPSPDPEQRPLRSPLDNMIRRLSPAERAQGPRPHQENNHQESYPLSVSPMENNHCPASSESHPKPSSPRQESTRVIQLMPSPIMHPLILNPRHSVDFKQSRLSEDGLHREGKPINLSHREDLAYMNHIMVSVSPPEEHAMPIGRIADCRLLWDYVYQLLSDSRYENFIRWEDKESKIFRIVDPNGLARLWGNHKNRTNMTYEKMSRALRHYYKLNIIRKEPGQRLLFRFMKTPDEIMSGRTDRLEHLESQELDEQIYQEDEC

For the sequence TCCCTG, the binding signal was 1.29 fold enrichment (6-mer frequency, TF over GST control) in assay [1]; 1.28 fold enrichment (6-mer frequency, TF over GST control) in assay [2]; 1.21 fold enrichment (6-mer frequency, TF over GST control) in assay [3]; 1.19 fold enrichment (6-mer frequency, TF over GST control) in assay [4]; 1.23 fold enrichment (6-mer frequency, TF over GST control) in assay [5]; 1.38 fold enrichment (6-mer frequency, TF over GST control) in assay [6]. The binding signal is 1.26 fold enrichment (6-mer frequency, TF over GST control) in assay [7] and 1.31 fold enrichment (6-mer frequency, TF over GST control) in assay [8].

Turning to TGTTGA, the binding signal was 1.13 fold enrichment (6-mer frequency, TF over GST control) in assay [1]; 1.17 fold enrichment (6-mer frequency, TF over GST control) in assay [2]; 1.11 fold enrichment (6-mer frequency, TF over GST control) in assay [3]; 1.23 fold enrichment (6-mer frequency, TF over GST control) in assay [4]; 1.18 fold enrichment (6-mer frequency, TF over GST control) in assay [5]; 1.08 fold enrichment (6-mer frequency, TF over GST control) in assay [6]. For the same sequence, the binding signal in assay [7] is 1.11 fold enrichment (6-mer frequency, TF over GST control); in assay [8] it was 1.01 fold enrichment (6-mer frequency, TF over GST control).

GGCACT: the binding signal in assay [1] was 1.26 fold enrichment (6-mer frequency, TF over GST control); in assay [2], 1.27 fold enrichment (6-mer frequency, TF over GST control); in assay [3], 1.24 fold enrichment (6-mer frequency, TF over GST control); in assay [4], 1.24 fold enrichment (6-mer frequency, TF over GST control); in assay [5], 1.26 fold enrichment (6-mer frequency, TF over GST control); in assay [6], 1.11 fold enrichment (6-mer frequency, TF over GST control). The binding signal is 1.29 fold enrichment (6-mer frequency, TF over GST control) in assay [7] and 1.31 fold enrichment (6-mer frequency, TF over GST control) in assay [8].

With TTCTAA, the binding signal in assay [1] is 1.23 fold enrichment (6-mer frequency, TF over GST control); in assay [2], 1.16 fold enrichment (6-mer frequency, TF over GST control); in assay [3], 1.26 fold enrichment (6-mer frequency, TF over GST control); in assay [4], 1.22 fold enrichment (6-mer frequency, TF over GST control); in assay [5], 1.23 fold enrichment (6-mer frequency, TF over GST control); in assay [6] it was 1.17 fold enrichment (6-mer frequency, TF over GST control). The binding signal in assay [7] was 1.19 fold enrichment (6-mer frequency, TF over GST control); in assay [8], 1.24 fold enrichment (6-mer frequency, TF over GST control).

As to TCCACG, the binding signal in assay [1] was 1.03 fold enrichment (6-mer frequency, TF over GST control); in assay [2] it was 1.18 fold enrichment (6-mer frequency, TF over GST control); in assay [3], 1.09 fold enrichment (6-mer frequency, TF over GST control); in assay [4], 1.1 fold enrichment (6-mer frequency, TF over GST control); in assay [5] it was 1.06 fold enrichment (6-mer frequency, TF over GST control); in assay [6] it was 1.04 fold enrichment (6-mer frequency, TF over GST control). Further, the binding signal in assay [7] is 1.01 fold enrichment (6-mer frequency, TF over GST control); in assay [8] it was 1.06 fold enrichment (6-mer frequency, TF over GST control).

Consider GCTCTT, for which the binding signal in assay [1] was 1.5 fold enrichment (6-mer frequency, TF over GST control); in assay [2], 1.73 fold enrichment (6-mer frequency, TF over GST control); in assay [3], 1.41 fold enrichment (6-mer frequency, TF over GST control); in assay [4], 1.34 fold enrichment (6-mer frequency, TF over GST control); in assay [5], 1.56 fold enrichment (6-mer frequency, TF over GST control); in assay [6], 1.52 fold enrichment (6-mer frequency, TF over GST control). Moreover, the binding signal in assay [7] was 1.48 fold enrichment (6-mer frequency, TF over GST control); in assay [8], 1.45 fold enrichment (6-mer frequency, TF over GST control).

As for CTGCCA, the binding signal in assay [1] is 1.18 fold enrichment (6-mer frequency, TF over GST control); in assay [2], 1.25 fold enrichment (6-mer frequency, TF over GST control); in assay [3], 1.18 fold enrichment (6-mer frequency, TF over GST control); in assay [4], 1.15 fold enrichment (6-mer frequency, TF over GST control); in assay [5], 1.08 fold enrichment (6-mer frequency, TF over GST control); in assay [6] it was 1.2 fold enrichment (6-mer frequency, TF over GST control). For the same sequence, the binding signal in assay [7] is 1.09 fold enrichment (6-mer frequency, TF over GST control); in assay [8] it was 1.14 fold enrichment (6-mer frequency, TF over GST control).

For the sequence TAGCAT, the binding signal in assay [1] was 1.09 fold enrichment (6-mer frequency, TF over GST control); in assay [2] it was 1.14 fold enrichment (6-mer frequency, TF over GST control); in assay [3], 1.11 fold enrichment (6-mer frequency, TF over GST control); in assay [4], 1.21 fold enrichment (6-mer frequency, TF over GST control); in assay [5], 1.11 fold enrichment (6-mer frequency, TF over GST control); in assay [6] it was 1.01 fold enrichment (6-mer frequency, TF over GST control). The binding signal in assay [7] is 1.16 fold enrichment (6-mer frequency, TF over GST control); in assay [8], 1.15 fold enrichment (6-mer frequency, TF over GST control).
